Reference: PubChem BioAssay AID576 (NMMLSC, 2007)
Among all 24,000 compounds or so, about 150 (0.62%) were called active. The sample holds actives, similar compounds and a random draw of the others, so the mix is not that of the screen.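 The calls were made as follows: active = fluorescence ratio above 2.44, which is 1 plus 3 SD of all ratios; inconclusive = signal too bright to measure linearly, ratio around 10 or more; inactive = fluorescence ratio below 2.44.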

Assay: compound autofluorescence on Jurkat cells, primary screen, artefact control for VLA-4 allosteric ligand project, cell-based, flow cytometry (AID 576);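 also: green fluorescence of cells measured with 488 nm excitation and 530 nm emission; tested at 10 µM compound in the well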
Conditions: hits give high values, 1 = vehicle-only cell background

Row | Structure (SMILES) | fluorescence ratio
1 | Cc1noc(C)c1CSc1nc2cc(S(=O)(=O)N3CCOCC3)ccc2o1 | 1.05 (inactive)
2 | COc1ccccc1NC1=NC2(CCCC2)N=C(N)N1 | 1.04 (inactive)
3 | Cc1ccc(S(=O)(=O)NCc2csc(C)n2)c(C)c1 | 0.95 (inactive)
4 | COc1ccc(N2C(=O)CCC(C(=O)Nc3ccccn3)C2c2ccc(OC)c(OC)c2)cc1 (stereo not given) | 1.01 (inactive)
5 | CC(C)C(=O)Nc1c(C(=O)c2ccc(F)cc2)oc2ccccc12 | 0.99 (inactive)
6 | COCCOC(=O)C1=C(C)NC(=O)CC1c1cc2c(cc1Br)OCO2 (stereo not given) | 0.99 (inactive)
7 | O=C(NCc1ccco1)C1CCCN(S(=O)(=O)c2cccc3nonc23)C1 (stereo not given) | 1.11 (inactive)
8 | CCN(CC)CCCNC(=O)c1cc(-c2cccc(Cl)c2)on1 | 1.16 (inactive)
9 | CCOC(=O)Cn1c(=O)oc2cc(S(=O)(=O)NCC3CCCO3)ccc21 (stereo not given) | 1.88 (inactive)
10 | O=C(NCCN1C(=O)C2C3C=CC(C3)C2C1=O)Nc1ccccn1 (stereo not given) | 0.86 (inactive)
11 | COc1ccccc1CNC(=O)Cn1cc2c(n1)CCCC2 | 1.04 (inactive)
12 | Cc1ccc2c(c1)N(CCCC(=O)NCc1cccnc1)C(=O)CO2 | 1.05 (inactive)
13 | CCOC(=O)CSc1nnc(CNC(=O)c2cccs2)n1-c1ccccc1 | 1.06 (inactive)
14 | O=C(O)CCN1C(=O)CC2(CCCCC2)C1=O | 1 (inactive)
15 | CCCC(=O)NC(C)C(c1cccs1)N1CCN(c2ccccc2)CC1 (stereo not given) | 1.12 (inactive)
16 | COc1ccccc1-c1c(C)nn2c(C)c(C(C)=O)cnc12 | 0.98 (inactive)
17 | CC1=C(C)CC2C(=O)N(c3cccc4ccccc34)C(=O)C2C1 (stereo not given) | 1.06 (inactive)
18 | Cc1ccc(-c2ccc(=O)n(CC(=O)NCCCN3CCCCC3)n2)cc1 | 1.06 (inactive)
19 | CNC(=O)c1ccc2nc(NC(C)=O)sc2c1 | 1.01 (inactive)
20 | COc1ccc(N2C(=O)CCC(C(=O)N(C)C3CCCCC3)C2c2ccc(OC)c(OC)c2)cc1 (stereo not given) | 0.98 (inactive)
21 | COC(=O)C1=C(C)Nc2ncnn2C1c1ccco1 (stereo not given) | 1.02 (inactive)
22 | CCN1CCN(c2ncnc3c2oc2nc(C)c4c(c23)CC(C)(C)OC4)CC1 | 0.92 (inactive)
23 | CCC(C)n1[nH]c(=O)c2c(C)cc(C)nc21 (stereo not given) | 1.05 (inactive)
24 | CC(c1cccnc1)N(CCN(C)C)C(=O)Nc1ccc(Cl)c(Cl)c1 (stereo not given) | 1.09 (inactive)
25 | CCOC(=O)C1CCN(C(=O)CC2C(=O)N(Cc3ccccc3)C(C)c3nc4ccccc4n32)CC1 (stereo not given) | 1.02 (inactive)

Row | Structure (SMILES) | fluorescence ratio
26 | CCCCN(C)Cc1c(C)[nH]c2ccc(Cl)cc2c1=O | 1.01 (inactive)
27 | CCn1cc(C(=O)NC2CCCCCC2)c(=O)c2cc(S(=O)(=O)N3CCCCC3)ccc21 | 1.18 (inactive)
28 | CC(C)(C)NC(=O)Cn1nnc(-c2ccccc2Cl)n1 | 3.61 (active)
29 | CCCCC(=O)N(c1ccc(OC)cc1)C1C=CS(=O)(=O)C1 (stereo not given) | 1.03 (inactive)
30 | CCOC(=O)N1CCC(NC(=O)CCc2cn(C)c3ccccc23)CC1 | 0.96 (inactive)
31 | Fc1ccc2nc(N3CCCCC3)sc2c1 | 1.31 (inactive)
32 | CCOc1ccc(-n2c(SC(C)C(=O)OC)nc3c(c2=O)SCC3)cc1 (stereo not given) | 1.09 (inactive)
33 | CCOC(=O)c1ccc(CS(=O)c2ccc(Cl)cc2)o1 (stereo not given) | 1.08 (inactive)
34 | C=C1c2cc(CC)ccc2NC(=O)N1c1ccc(C)cc1 | 1.01 (inactive)
35 | Cc1cccc(N2CCN(S(=O)(=O)c3ccc4c(c3)c(=O)n(C)c(=O)n4C)CC2C)c1 (stereo not given) | 1.11 (inactive)
36 | CC(=O)Nc1ccc(NS(=O)(=O)c2cc(C)sc2C)cc1 | 2.14 (inactive)
37 | CN1CCCc2cc(C#N)c(=O)[nH]c21 | 1 (inactive)
38 | COc1ccc(-c2cc3ccc(OCc4nn[nH]n4)cc3oc2=O)cc1 | 1.09 (inactive)
39 | Cc1cc(=O)n2nc(N3CCCC(C(=O)N4CCN(C)CC4)C3)sc2n1 (stereo not given) | 1.07 (inactive)
40 | CCOC(=O)c1sc(=S)n(-c2cccc(OC)c2)c1N | 1.14 (inactive)
41 | CCOC(=O)c1cnc(-n2nc(C)cc2C)nc1Nc1cccc(C(C)=O)c1 | 1.06 (inactive)
42 | O=C(c1ccco1)N1CCN(C(=O)C2CC(c3ccc(F)cc3)=NO2)CC1 (stereo not given) | 1.01 (inactive)
43 | CC1(C)Oc2ccc3ccc(=O)oc3c2/C(=C/NCCO)C1=O | 1.15 (inactive)
44 | O=C(CC1N=C2c3ccccc3N=C(SCc3ccccc3Cl)N2C1=O)NCc1ccco1 (stereo not given) | 1.18 (inactive)
45 | COC(=O)C(C)Sc1nc2c(c(=O)n(C)c(=O)n2C)n1Cc1cccc(C)c1 (stereo not given) | 1.09 (inactive)
46 | O=C(Cn1nc(Cc2cccnc2)c2ccccc2c1=O)NCC1CCCO1 (stereo not given) | 1.02 (inactive)
47 | CCOC(=O)C1CCN(C(=O)C2CCN(S(=O)(=O)CC)CC2)CC1 | 1.02 (inactive)
48 | Cn1cccc1C1(C(F)(F)F)NCCNC1=O (stereo not given) | 1.07 (inactive)
49 | Cc1noc(C)c1S(=O)(=O)NCCc1ccc(S(N)(=O)=O)cc1 | 1.07 (inactive)
50 | Cc1ccc(S(=O)(=O)NCc2cn3ccsc3n2)c(C)c1 | 1.07 (inactive)
